Experimental data published in PubChem BioAssay (EPA / NIEHS).
Values joined by “and” are separate entries in the source; they are usually repeats but may differ in a detail not shown here. Equal values may be shown once. Records with an inconclusive call do not appear. Active and inactive are the calls of the source. The calls were made as follows, unless noted: active = hit-call score of the fitted dose curve at least 0.9, where 1 is the maximum; inactive = score below 0.9.

Columns and labels:
[1] = biological target: Retinoic acid receptor RXR-alpha (Homo sapiens) (UniProt P19793); test: OT_NURR1_NURR1RXRa_1440: Odyssey Thera (OT) 24-hour HEK293T Protein Complementation Assay for Nurr1/retinoid X receptor (RXR) (AID 2283386; active = hit-call score of the fitted dose curve at least 0.9, where 1 is the maximum)
Sequence of Retinoic acid receptor RXR-alpha (Homo sapiens) (P19793 whole entry, looked up, the tested form may be a part): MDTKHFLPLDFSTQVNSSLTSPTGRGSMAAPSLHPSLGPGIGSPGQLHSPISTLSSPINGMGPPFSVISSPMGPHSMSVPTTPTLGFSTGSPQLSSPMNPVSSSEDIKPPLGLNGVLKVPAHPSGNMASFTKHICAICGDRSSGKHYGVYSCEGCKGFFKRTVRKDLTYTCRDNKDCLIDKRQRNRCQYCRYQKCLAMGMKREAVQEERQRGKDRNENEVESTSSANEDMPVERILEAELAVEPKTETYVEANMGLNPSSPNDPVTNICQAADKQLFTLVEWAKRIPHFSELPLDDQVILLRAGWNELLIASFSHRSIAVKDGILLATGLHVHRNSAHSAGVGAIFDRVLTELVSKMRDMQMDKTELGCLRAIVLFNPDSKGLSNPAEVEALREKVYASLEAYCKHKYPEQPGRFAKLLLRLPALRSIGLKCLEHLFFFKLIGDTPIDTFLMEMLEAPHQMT
In short: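 Fluorescence PCA read-out; HEK293T; 24 h post-dose; bait/prey fused to reporter fragments; gain-of-signal fit vs DMSO negative control.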

[2] = biological target: Peroxisome proliferator-activated receptor gamma (Homo sapiens) (UniProt P37231); test: OT_PPARg_PPARgSRC1_0480: Odyssey Thera (OT) 8-hour Protein-Complementation Assay for Peroxisome Proliferator-activated Receptor Gamma / SRC-1 Co-activator (AID 2283387; active = hit-call score of the fitted dose curve at least 0.9, where 1 is the maximum)
Sequence of Peroxisome proliferator-activated receptor gamma (Homo sapiens) (P37231 whole entry, looked up, the tested form may be a part): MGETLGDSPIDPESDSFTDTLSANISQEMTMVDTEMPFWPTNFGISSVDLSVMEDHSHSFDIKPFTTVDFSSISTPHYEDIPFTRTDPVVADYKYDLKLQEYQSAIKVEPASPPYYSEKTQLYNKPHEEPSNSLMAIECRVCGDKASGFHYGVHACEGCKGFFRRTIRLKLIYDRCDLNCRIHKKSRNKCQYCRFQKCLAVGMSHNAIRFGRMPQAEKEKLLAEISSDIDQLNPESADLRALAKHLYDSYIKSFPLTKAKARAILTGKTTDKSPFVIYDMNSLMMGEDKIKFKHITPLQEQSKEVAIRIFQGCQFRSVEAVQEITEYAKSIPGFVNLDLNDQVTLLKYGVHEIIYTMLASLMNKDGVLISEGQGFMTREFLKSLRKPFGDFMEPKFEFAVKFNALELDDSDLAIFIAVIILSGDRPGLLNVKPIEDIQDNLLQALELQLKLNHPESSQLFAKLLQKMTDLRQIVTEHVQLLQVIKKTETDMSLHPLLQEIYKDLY
In short: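 Protein-fragment complementation of split Venus YFP reports PPARg/SRC-1 interaction in HEK293T (transfected 48 h before treatment), exposed 8 h. Readout: N/C fluorescence ratio at 488 nm from imaging, Draq5 for segmentation, positive fit relative to DMSO.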

[3] = biological target: Peroxisome proliferator-activated receptor gamma (Homo sapiens) (UniProt P37231); test: OT_PPARg_PPARgSRC1_1440: Odyssey Thera (OT) 24-hour Protein-Complementation Assay for Peroxisome Proliferator-activated Receptor Gamma/ SRC-1 Co-activator (AID 2283388; active = hit-call score of the fitted dose curve at least 0.9, where 1 is the maximum)
In short: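 HEK293T cells transiently transfected with PPARg and SRC-1 fused via (Gly4Ser)2 linker to split Venus YFP fragments (IFP1/IFP2) were dosed 24 h; fixed, Draq5-stained, imaged at 488/635 nm; nuclear/cytoplasmic fluorescence ratio scored versus DMSO baseline, gain-of-signal.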

[4] = CEETOX_H295R_11DCORT: CeeTox H295R High-throughput Steroidogenesis Assay for 11-Deoxycortisol (11DCORT) (AID 2283432); conditions: actives raise or lower the signal;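 as to AC50: 11-deoxycortisol secreted into the medium measured by LC-MS/MS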
In short: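 Human adrenal H295R cells were prestimulated with 10 uM forskolin for 48 h, then exposed to test chemical (0.1% DMSO final) for 48 h. Medium 11-deoxycortisol was quantified by MTBE extraction and HPLC-MS/MS; bidirectional fitting relative to DMSO.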

[5] = CEETOX_H295R_OHPREG: CeeTox H295R High-throughput Steroidogenesis Assay for OH-Pregnenolone (OHPREG) (AID 2283434); conditions: actives raise or lower the signal
In short: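 H295R, 10 uM forskolin pre-stim 48 h; test chemical 48 h, 0.1% DMSO final. MTBE extraction, reverse-phase C18 HPLC-ESI+ MS/MS of medium. Gain/loss vs DMSO; viability by MTT in same wells.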

[6] = CEETOX_H295R_OHPROG: CeeTox H295R High-throughput Steroidogenesis Assay for OH-Progesterone (OHPROG) (AID 2283435); conditions: actives raise or lower the signal;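 as to AC50: 17alpha-hydroxyprogesterone secreted into medium measured by HPLC-MS/MS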
In short: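 HPLC-MS/MS quantification of 17alpha-hydroxyprogesterone secreted by H295R cells after 48 h chemical exposure, following 48 h 10 uM forskolin prestimulation. Gain or loss of signal fitted relative to DMSO. Viability checked by MTT in the same wells.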

[7] = CEETOX_H295R_CORTIC: CeeTox H295R High-throughput Steroidogenesis Assay for Corticosterone (CORTIC) (AID 2283437); conditions: actives raise or lower the signal;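 also: corticosterone secreted into medium quantified by mass spectrometry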
In short: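 48 h forskolin (10 uM) prestim, then 48 h chemical exposure, final DMSO 0.1%. Readout: corticosterone in medium by LC-MS/MS after MTBE extraction. Gain/loss fit vs DMSO; MTT viability in same wells.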

[8] = CEETOX_H295R_DOC: CeeTox H295R High-throughput Steroidogenesis Assay for DOC (AID 2283439); conditions: actives raise or lower the signal
In short: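 Human adrenocortical H295R cells, passages up to 10, received 10 uM forskolin for 48 h before chemical addition. After another 48 h exposure in 0.1% DMSO, secreted DOC was measured by LC-MS/MS, with gain or loss fitted against DMSO controls.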

[9] = CEETOX_H295R_PROG: CeeTox H295R High-throughput Steroidogenesis Assay for Progesterone (PROG) (AID 2283442); conditions: actives raise or lower the signal;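 as to AC50: human H295R adrenal cells primed with 10 µM forskolin before dosing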
In short: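 H295R human adrenal cells were prestimulated with 10 uM forskolin for 48 h, then exposed to test chemical (0.1% DMSO final) for 48 h. Medium progesterone was MTBE-extracted and quantified by HPLC-MS/MS, with bidirectional fitting against DMSO.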

[10] = read-out: Tumor necrosis factor receptor superfamily member 6 (Homo sapiens) (UniProt P25445); test: LTEA_HepaRG_FAS: Life Technologies and Expression Analysis (LTEA) Assay for Fas cell surface death receptor (FAS) using HepaRG (AID 2283447); conditions: mRNA level, 48 h; actives raise or lower the signal
In short: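 Differentiated HepaRG cells in serum-free induction medium were exposed 48 h to 8 half-log concentrations up to 100 uM in 0.5% DMSO, in duplicate. FAS mRNA was measured by qRT-PCR normalised to ACTB, GAPDH and POLR2A; bidirectional fit versus DMSO.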

[11] = read-out: Fatty acid synthase (Homo sapiens) (UniProt P49327); test: LTEA_HepaRG_FASN: Life Technologies and Expression Analysis (LTEA) Assay for Fatty Acid Synthase (FASN) using HepaRG (AID 2283448); conditions: mRNA level, 48 h; actives raise or lower the signal
In short: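 HepaRG, 48 h exposure, 8-pt half-log series top 100 uM, 0.5% DMSO vehicle, duplicates. Readout: FASN transcript by Fluidigm qRT-PCR; housekeeping-normalized; bidirectional curve fit vs DMSO baseline.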

[12] = read-out: Cyclin D2 (CCND2), CCND2 (gene 894); test: LTEA_HepaRG_CCND2: Life Technologies and Expression Analysis (LTEA) Assay for Cyclin D2 (CCND2) using HepaRG (AID 2283449); conditions: mRNA level, 48 h; actives raise or lower the signal;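 also: CCND2 transcript measured by TaqMan qRT-PCR and normalised to three housekeeping genes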
In short: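 HepaRG, 48 h dosing, 8-pt half-log curve from 100 uM, 0.5% DMSO; duplicate wells. Readout: CCND2 transcript by microfluidic qRT-PCR, housekeeping-normalised; bidirectional fit vs DMSO baseline.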

[13] = read-out: Cyclin Dependent Kinase Inhibitor 1A (CDKN1A), CDKN1A (gene 1026); test: LTEA_HepaRG_CDKN1A: Life Technologies and Expression Analysis (LTEA) Assay for Cyclin Dependent Kinase Inhibitor 1A (CDKN1A) using HepaRG (AID 2283450); conditions: mRNA level, 48 h; actives raise or lower the signal
In short: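 Differentiated human HepaRG cells, pre-cultured 48 h, were exposed in duplicate for 48 h in serum-free induction medium to eight half-log concentrations up to 100 uM (0.5% DMSO). CDKN1A mRNA was measured by qRT-PCR, normalized to ACTB/GAPDH/POLR2A, bidirectionally fitted versus DMSO.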

[14] = read-out: Cyclin D1 (CCND1), CCND1 (gene 595); test: LTEA_HepaRG_CCND1: Life Technologies and Expression Analysis (LTEA) Assay for Cyclin D1 (CCND1) using HepaRG (AID 2283451); conditions: mRNA level, 48 h; actives raise or lower the signal;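 as to AC50: TaqMan qRT-PCR transcript level normalised to ACTB GAPDH and POLR2A housekeeping genes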
In short: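 Differentiated human HepaRG cells in serum-free induction medium were exposed 48 h to eight half-log concentrations up to 100 uM in 0.5% DMSO; mRNA quantified by TaqMan qRT-PCR, normalized to ACTB, GAPDH, POLR2A, fitted bidirectionally versus DMSO.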

[15] = read-out: catalase (CAT), CAT (gene 847); test: LTEA_HepaRG_CAT: Life Technologies and Expression Analysis (LTEA) Assay for catalase (CAT) using HepaRG (AID 2283452); conditions: mRNA level, 48 h; actives raise or lower the signal;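 as to AC50: TaqMan qRT-PCR signal normalized to ACTB GAPDH and POLR2A housekeeping genes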
In short: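 HepaRG cells in serum-free induction medium, 0.5% DMSO vehicle, exposed 48 h in duplicate over 8 half-log concentrations from 100 uM. CAT mRNA measured by qRT-PCR, normalized to ACTB, GAPDH, POLR2A; bidirectional fit versus DMSO.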

[16] = read-out: flavin-containing dimethylaniline monooxygenases 3 (FMO3), FMO3 (gene 2328); test: LTEA_HepaRG_FMO3: Life Technologies and Expression Analysis (LTEA) Assay for flavin-containing dimethylaniline monooxygenases 3 (FMO3) using HepaRG (AID 2283453); conditions: mRNA level, 48 h; actives raise or lower the signal;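 as to AC50: FMO3 transcript by TaqMan qRT-PCR normalized to ACTB GAPDH and POLR2A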
In short: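 Eight-point concentration-response in serum-free HepaRG cultures (top 100 uM, 0.5% DMSO, 48 h). Read-out: FMO3 mRNA level normalized to three endogenous control genes, fitted bidirectionally versus vehicle.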

[17] = read-out: Cytochrome P450 (CYP1A1), CYP1A1 (gene 1543); test: LTEA_HepaRG_CYP1A1: Life Technologies and Expression Analysis (LTEA) Assay for Cytochrome P450 (CYP1A1) using HepaRG (AID 2283454); conditions: mRNA level, 48 h; actives raise or lower the signal
In short: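 Differentiated HepaRG cells in serum-free induction medium were exposed in duplicate for 48 h to eight half-log concentrations up to 100 uM in 0.5% DMSO. CYP1A1 mRNA was quantified by TaqMan qRT-PCR, normalized to ACTB, GAPDH and POLR2A.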

[18] = CEETOX_H295R_ANDR: CeeTox H295R High-throughput Steroidogenesis Assay for Androstenedione (ANDR) (AID 2283436); conditions: actives raise or lower the signal
In short: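 48 h chemical exposure, H295R cells, DMEM/F12 + ITS+ and Nu-Serum. Medium androstenedione: MTBE extraction, C18 reverse-phase HPLC, ESI+ MS/MS. Fit bidirectional vs DMSO; MTT viability in same wells.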

Measured: AC50

Sequence of Fatty acid synthase (Homo sapiens) (P49327 whole entry, looked up): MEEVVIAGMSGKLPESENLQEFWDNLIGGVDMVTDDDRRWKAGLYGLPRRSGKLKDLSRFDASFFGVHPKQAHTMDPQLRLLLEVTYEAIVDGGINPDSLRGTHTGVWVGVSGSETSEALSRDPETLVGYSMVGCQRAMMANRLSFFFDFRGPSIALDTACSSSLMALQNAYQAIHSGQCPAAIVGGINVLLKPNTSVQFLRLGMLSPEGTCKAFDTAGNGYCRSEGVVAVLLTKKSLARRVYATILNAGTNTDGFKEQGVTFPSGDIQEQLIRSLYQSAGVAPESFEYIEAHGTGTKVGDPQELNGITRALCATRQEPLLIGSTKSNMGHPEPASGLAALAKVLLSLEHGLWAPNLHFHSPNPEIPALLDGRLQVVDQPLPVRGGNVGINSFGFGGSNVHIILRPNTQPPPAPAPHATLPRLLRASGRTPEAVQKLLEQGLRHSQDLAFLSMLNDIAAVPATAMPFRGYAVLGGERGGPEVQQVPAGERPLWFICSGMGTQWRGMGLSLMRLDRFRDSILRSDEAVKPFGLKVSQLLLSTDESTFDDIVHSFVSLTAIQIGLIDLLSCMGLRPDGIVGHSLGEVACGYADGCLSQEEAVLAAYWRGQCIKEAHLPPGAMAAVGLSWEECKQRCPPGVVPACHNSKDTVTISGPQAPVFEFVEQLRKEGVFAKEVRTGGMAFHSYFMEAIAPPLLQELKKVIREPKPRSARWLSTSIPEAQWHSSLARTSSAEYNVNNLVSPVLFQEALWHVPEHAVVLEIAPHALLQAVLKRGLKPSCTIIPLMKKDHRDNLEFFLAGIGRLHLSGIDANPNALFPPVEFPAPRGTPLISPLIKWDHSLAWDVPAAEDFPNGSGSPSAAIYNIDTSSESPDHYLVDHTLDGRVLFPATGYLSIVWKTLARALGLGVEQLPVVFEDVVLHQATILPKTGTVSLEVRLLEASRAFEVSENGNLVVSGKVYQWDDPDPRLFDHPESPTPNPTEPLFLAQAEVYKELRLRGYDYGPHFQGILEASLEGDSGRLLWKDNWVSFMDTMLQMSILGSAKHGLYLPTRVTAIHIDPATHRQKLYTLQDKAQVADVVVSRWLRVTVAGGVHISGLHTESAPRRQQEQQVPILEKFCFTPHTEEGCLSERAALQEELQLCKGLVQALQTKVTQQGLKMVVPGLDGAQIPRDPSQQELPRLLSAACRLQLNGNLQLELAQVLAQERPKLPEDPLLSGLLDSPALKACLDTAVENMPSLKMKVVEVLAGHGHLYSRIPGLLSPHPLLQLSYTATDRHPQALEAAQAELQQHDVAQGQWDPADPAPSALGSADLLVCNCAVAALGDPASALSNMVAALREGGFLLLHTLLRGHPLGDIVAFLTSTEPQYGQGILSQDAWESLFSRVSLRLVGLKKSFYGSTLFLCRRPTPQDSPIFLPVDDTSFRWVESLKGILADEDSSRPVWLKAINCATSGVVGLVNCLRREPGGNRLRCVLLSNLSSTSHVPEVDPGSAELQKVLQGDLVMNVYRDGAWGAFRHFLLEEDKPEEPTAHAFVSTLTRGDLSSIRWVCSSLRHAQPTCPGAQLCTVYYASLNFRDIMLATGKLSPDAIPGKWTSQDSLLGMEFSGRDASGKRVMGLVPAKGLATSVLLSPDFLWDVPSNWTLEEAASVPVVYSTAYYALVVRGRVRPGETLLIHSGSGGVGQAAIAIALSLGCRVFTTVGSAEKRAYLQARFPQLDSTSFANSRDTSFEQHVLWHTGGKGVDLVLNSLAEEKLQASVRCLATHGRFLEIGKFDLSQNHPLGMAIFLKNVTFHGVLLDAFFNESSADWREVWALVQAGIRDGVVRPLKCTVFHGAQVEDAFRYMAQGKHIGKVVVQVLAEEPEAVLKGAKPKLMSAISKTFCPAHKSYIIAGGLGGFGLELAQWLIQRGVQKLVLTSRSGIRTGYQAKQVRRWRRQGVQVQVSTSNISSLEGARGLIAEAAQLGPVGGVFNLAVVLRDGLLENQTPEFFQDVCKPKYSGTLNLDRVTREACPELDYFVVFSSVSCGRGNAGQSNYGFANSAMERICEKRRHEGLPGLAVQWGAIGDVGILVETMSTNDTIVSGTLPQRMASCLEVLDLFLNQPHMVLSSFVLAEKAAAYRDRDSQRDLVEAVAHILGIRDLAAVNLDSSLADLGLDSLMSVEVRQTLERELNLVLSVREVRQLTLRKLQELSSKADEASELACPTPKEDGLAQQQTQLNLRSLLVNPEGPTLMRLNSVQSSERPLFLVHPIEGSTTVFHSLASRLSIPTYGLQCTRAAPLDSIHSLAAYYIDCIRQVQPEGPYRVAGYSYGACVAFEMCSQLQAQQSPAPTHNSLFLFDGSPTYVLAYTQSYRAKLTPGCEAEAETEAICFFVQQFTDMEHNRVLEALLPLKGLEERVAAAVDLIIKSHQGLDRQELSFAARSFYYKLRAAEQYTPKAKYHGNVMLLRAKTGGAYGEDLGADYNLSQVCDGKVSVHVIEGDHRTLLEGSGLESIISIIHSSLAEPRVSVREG

C[C@]12CCC(=O)C=C1CC[C@@H]1[C@@H]2CC[C@@]2(C)[C@H]1CC[C@]2(C)O
active: [4] 11 µM | [5] 5.59 µM | [6] 807 nM | [11] 66.1 µM | [13] 79.9 µM | [16] 66 µM
not listed: [18]
inactive: all other assays above

CC1=C2C[C@H]3[C@@H](CC=C4C[C@@H](O)CC[C@@]43C)[C@@H]2CC[C@]12O[C@@H]1C[C@H](C)CN[C@H]1[C@H]2C
active: [17] 34.3 µM
not listed: [5] | [6] | [9]
inactive: all other assays above

Oc1ccc(C(c2ccc(O)cc2)(C(F)(F)F)C(F)(F)F)cc1
active: [11] 90.7 µM | [12] 147 nM | [15] 89.2 µM | [16] 78.3 µM | [17] 50 µM
inactive: [2] | [3] | [10] | [13] | [14]

C=CC(N)=O
not listed: [1] | [2] | [3] | [5] | [6] | [9] | [18]
inactive: all other assays above

ClC1=C(Cl)[C@]2(Cl)[C@@H]3[C@@H]4C[C@@H]([C@H]5O[C@@H]45)[C@@H]3[C@@]1(Cl)C2(Cl)Cl
inactive: [2] | [3] | [10] | [11] | [12] | [13] | [14] | [15] | [16]
active: [17] 28.3 µM

CCC(C)(CC)c1cc(NC(=O)c2c(OC)cccc2OC)on1
active: [11] 33.8 µM | [17] 10.2 µM
not listed: [1] | [4] | [7] | [8] | [18]
inactive: all other assays above

O=C(O)C(F)(F)C(F)(F)C(F)(F)C(F)(F)C(F)(F)C(F)(F)C(F)(F)C(F)(F)C(F)(F)F
inactive: [2] | [3] | [12] | [17]
active: [10] 89.3 µM | [11] 31.1 µM | [13] 16.8 µM | [14] 12.6 µM | [15] 65.3 µM | [16] 35.3 µM

CCC(C)(c1ccc(O)cc1)c1ccc(O)cc1
inactive: [2] | [3] | [10] | [12] | [13] | [14] | [15] | [16] | [17]
active: [11] 70.5 µM

CCCCCCCCCC[N+](C)(C)CCCCCCCCCC
active: [11] 42.7 µM | [13] 88.2 µM | [14] 50 µM | [16] 79.4 µM | [17] 22.9 µM
inactive: [2] | [3] | [10] | [12] | [15]

COS(=O)(=O)OC
inactive: [2] | [3] | [10] | [11] | [12] | [13] | [14] | [15] | [16]
active: [17] 25.5 µM

Cc1ccccc1[N+](=O)[O-]
inactive: [2] | [3] | [10] | [11] | [13] | [14] | [15] | [16] | [17]

O=C(O)C(F)(F)C(F)(F)C(F)(F)C(F)(F)C(F)(F)C(F)(F)C(F)(F)C(F)(F)F
active: [10] 69.2 µM | [11] 94.2 µM | [13] 79.9 µM | [14] 50 µM | [15] 85 µM | [16] 79.7 µM
inactive: [2] | [3] | [17]

O=NN(c1ccccc1)c1ccccc1
inactive: [2] | [3] | [10] | [11] | [12] | [13] | [14] | [15] | [16]
active: [17] 25.9 µM

CCCN(CCC)N=O
inactive: [2] | [3] | [10] | [11] | [12] | [13] | [14] | [15] | [16]
active: [17] 50 µM

Cc1cc(-c2ccc(N)c(C)c2)ccc1N
active: [6] 2.96 µM and 10.2 µM | [9] 2.96 µM and 31.1 µM | [11] 25.1 µM | [16] 25.1 µM | [17] 20.3 µM
not listed: [1] | [4] | [7] | [8] | [18]
inactive: all other assays above

CC(C)(O)C(=O)Nc1ccc([N+](=O)[O-])c(C(F)(F)F)c1
active: [10] 0.0219 µM | [12] 39.8 nM | [17] 0.0423 µM
inactive: [11] | [13] | [14] | [15] | [16]

O=C(O)C(F)(F)C(F)(F)C(F)(F)C(F)(F)C(F)(F)F
active: [16] 2.34 µM | [17] 50 µM
inactive: [2] | [3] | [10] | [11] | [12] | [13] | [14] | [15]
